Experimental findings from PubChem BioAssay are described below.

Assay [1] has as its system PRMT1 (protein arginine N-methyltransferase 1). Nature of the assay: small molecules binding arginine methyltransferase PRMT1 – biochemical, small-molecule microarray, 635 nm fluorescence, primary screen (AID 1088).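 Note: binding of Prmt1 protein to compounds spotted on small-molecule microarray slides.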 To be noted: higher = more signal.
Assay [2] can be described thus: growth effects on S. cerevisiae YJM789 – YJM789 clinical isolate, OD600, 24 h, basal, primary screen (AID 1089).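 Note: growth of clinical yeast isolate S. cerevisiae YJM 789 seeded 1000 cells per well; test concentration not given here.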 To be noted: higher = more signal, called active from +8 up or from −8 down.
Assay [3] in a line: S. pombe growth modifiers, basal conditions – strain 972, OD600, 24 h, no modulator, primary screen (AID 1090).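 Note: basal condition with compound alone and no growth modifier present; test concentration not given here.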 The following applies: S. pombe 972 growth, higher = more signal, called active from +8 up or from −8 down.
Assay [4] in a line: budding yeast growth modifiers under rapamycin – strain BY4716, OD600, 96 h, primary screen (AID 1091). Note: test concentration not given here. The following applies: S. cerevisiae BY4716 + rapamycin, higher = more signal, called active from +8 up or from −8 down.
Assay [5] has as its target Torsin-1A-interacting protein 2 (Homo sapiens) (UniProt Q8NFQ8). Put plainly: small molecules binding lysate-expressed LULL1 – cell lysate, human LULL1 lysate, 635/667 nm fluorescence, primary screen (AID 1092).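 Note: probe is lysate of COS7 cells overexpressing human LULL1; score merges per-feature 667 nm fluorescence with signal-to-noise.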 To be noted: small-molecule microarray, hLULL1 lysate binding, 635 nm fluorescence; higher = more signal.
The nature of assay [6]: optical density change of DRC41 E. coli – strain DRC41, OD650, 24 h, E. coli filamentation project, primary screen (AID 1093).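 Note: MC1000 strain lacking acrAB efflux and sulA so SOS filamentation is blocked; test concentration not given here.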 To be noted: E. coli DRC41 growth, higher = more signal, called active from +8 up or from −8 down.
Assay [7] is described as follows: probe aLefty2 binding to arrayed compounds – biochemical, biotinylated probe, 635/667 nm fluorescence, primary screen (AID 1094).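 Note: score merges spot fluorescence near 667 nm with spot signal-to-noise ratio.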 To be noted: small-molecule microarray, higher = more signal.
Assay [8] has as its system Noggin (protein binding on small-molecule microarray). Nature of the assay: small molecules binding Noggin protein – biochemical, 635/667 nm fluorescence, primary screen (AID 1095).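 Note: score merges 667 nm feature fluorescence with signal to noise over triplicate slides.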 The following applies: 635 nm fluorescence, higher = more signal.
The target of assay [9] is Neurogenic locus notch homolog protein 3 (Homo sapiens) (UniProt Q9UM47). Put plainly: small molecules binding NOTCH3 protein – biochemical, 635/667 nm fluorescence, primary screen (AID 1096). The following applies: small-molecule microarray, 635 nm fluorescence, higher = more signal.
A short description of assay [10]: probe aEGFR binding to arrayed compounds – biochemical, biotinylated probe, 635/667 nm fluorescence, primary screen (AID 1097).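 Note: probe is a biotinylated anti-EGFR antibody binding compounds printed on slides; score combines fluorescence near 667 nm and signal to noise of each spot.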 The following applies: small-molecule microarray, higher = more signal.
Assay [11] has as its system Plasmodium falciparum Sir2 (PF13_0152, Sir2A). Put plainly: Plasmodium falciparum Sir2A binding compounds – biochemical, small-molecule microarray, 635 nm fluorescence, primary screen (AID 1098).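 Note: score merges spot fluorescence intensity with its signal-to-noise ratio.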 The following applies: fluorescence 635 nm, higher = more signal.
A short description of assay [12]: probe aDKK1 binding to arrayed compounds – biochemical, biotinylated probe, 635/667 nm fluorescence, primary screen (AID 1099).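 Note: score merges 667nm spot fluorescence with signal to noise across triplicate slides; reference of the scale not given here.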 To be noted: small-molecule microarray, higher = more signal.
Assay [13] in a line: probe aCHRDL2 binding to arrayed compounds – biochemical, biotinylated probe, 635/667 nm fluorescence, primary screen (AID 1100). The following applies: small-molecule microarray, higher = more signal.
The nature of assay [14]: change in splice reporter luminescence, either direction, cell-based, HEK293, spliceosome inhibition project, primary screen (AID 1101).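 Note: HEK293 cells carrying a splicing-competent luciferase reporter gene; test concentration not given here.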 The following applies: HEK293 splicing luciferase reporter, 24 h, higher = more signal, called active from +8 up or from −8 down. (A reporter such as luciferase makes a cellular process visible.)
For assay [15], the target named is Fibroblast growth factor 10 (Homo sapiens) (UniProt O15520). Nature of the assay: compounds binding fibroblast growth factor 10 – biochemical, small-molecule microarray, 635 nm fluorescence, primary screen (AID 1102). To be noted: FGF10 binding, fluorescence 635 nm, higher = more signal.
Assay [16] deals with glycogen synthase kinase-3 (GSK3A per assay name; protocol says GSK3B). Nature of the assay: compounds binding glycogen synthase kinase-3 – biochemical, small-molecule microarray, 635 nm fluorescence, GSK3A, primary screen (AID 1103). Note: the record names both GSK3A and GSK3B. The following applies: fluorescence 635 nm, higher = more signal.
For assay [17], the target named is Epidermal growth factor receptor (Homo sapiens) (UniProt P00533). Put plainly: compounds binding epidermal growth factor receptor – biochemical, small-molecule microarray, 635 nm fluorescence, primary screen (AID 1104).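 Note: score merges 667 nm emission intensity with spot signal to noise over triplicate slides.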 The following applies: EGFR binding, higher = more signal.
The target of assay [18] is Follistatin-related protein 3 (Homo sapiens) (UniProt O95633). Put plainly: compounds binding follistatin-related protein 3 – biochemical, small-molecule microarray, 635 nm fluorescence, primary screen (AID 1105).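 Note: score merges emission near 667 nm and signal to noise per printed spot across three slides.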 The following applies: FSTL3 binding, higher = more signal.
Assay [19] addresses Dickkopf-related protein 1 (Homo sapiens) (UniProt O94907). Put plainly: small molecules binding DKK1 protein – biochemical, small-molecule microarray, 635 nm fluorescence scan, primary screen (AID 1106).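 Note: score merges emission near 667 nm with signal to noise over three replicate slides.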 The following applies: higher = more signal.
Assay [20] relates to Inhibin beta A chain (activin A). Put plainly: small molecules binding activin A – biochemical, small-molecule microarray, 635 nm fluorescence scan, primary screen (AID 1107).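 Note: mouse activin A protein probed at 4.33 µg/mL on printed slides; score merges bound-protein fluorescence near 667 nm with spot signal-to-noise.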 The following applies: INHBA, higher = more signal.

Structures are written as SMILES. The source made the active and inactive calls.

Chain of Epidermal growth factor receptor (Homo sapiens) (P00533 whole entry, looked up): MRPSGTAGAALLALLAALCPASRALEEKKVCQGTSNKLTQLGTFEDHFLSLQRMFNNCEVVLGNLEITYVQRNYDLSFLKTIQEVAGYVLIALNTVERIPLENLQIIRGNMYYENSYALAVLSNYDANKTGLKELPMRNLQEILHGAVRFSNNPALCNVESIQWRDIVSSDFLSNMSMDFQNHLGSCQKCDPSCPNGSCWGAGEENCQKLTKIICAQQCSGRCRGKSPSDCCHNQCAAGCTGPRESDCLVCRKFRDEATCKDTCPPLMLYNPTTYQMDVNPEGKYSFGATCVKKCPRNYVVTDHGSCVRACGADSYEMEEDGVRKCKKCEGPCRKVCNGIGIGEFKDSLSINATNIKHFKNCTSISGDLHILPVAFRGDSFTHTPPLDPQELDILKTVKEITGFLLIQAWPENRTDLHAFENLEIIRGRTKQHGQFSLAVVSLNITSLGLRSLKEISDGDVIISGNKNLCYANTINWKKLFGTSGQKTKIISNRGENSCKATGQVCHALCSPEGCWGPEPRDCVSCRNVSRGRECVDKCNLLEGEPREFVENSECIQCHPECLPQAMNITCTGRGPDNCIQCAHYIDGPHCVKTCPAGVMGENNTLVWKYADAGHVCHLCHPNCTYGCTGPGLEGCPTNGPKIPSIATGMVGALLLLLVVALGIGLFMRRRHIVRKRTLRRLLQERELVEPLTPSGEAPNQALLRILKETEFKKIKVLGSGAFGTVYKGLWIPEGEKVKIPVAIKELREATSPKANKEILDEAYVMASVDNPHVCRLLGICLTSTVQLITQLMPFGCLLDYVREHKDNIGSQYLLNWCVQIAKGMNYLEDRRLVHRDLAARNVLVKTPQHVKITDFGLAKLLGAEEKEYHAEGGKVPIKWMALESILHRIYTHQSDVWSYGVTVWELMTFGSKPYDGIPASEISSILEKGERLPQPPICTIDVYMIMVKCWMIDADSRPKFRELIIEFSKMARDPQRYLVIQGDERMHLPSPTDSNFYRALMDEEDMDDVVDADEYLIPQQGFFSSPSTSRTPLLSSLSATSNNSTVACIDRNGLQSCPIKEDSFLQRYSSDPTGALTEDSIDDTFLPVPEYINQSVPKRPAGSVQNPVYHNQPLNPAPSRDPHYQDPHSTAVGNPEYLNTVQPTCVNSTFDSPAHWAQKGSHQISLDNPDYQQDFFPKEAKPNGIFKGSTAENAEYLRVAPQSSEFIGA
Chain of Torsin-1A-interacting protein 2 (Homo sapiens) (Q8NFQ8 whole entry, looked up): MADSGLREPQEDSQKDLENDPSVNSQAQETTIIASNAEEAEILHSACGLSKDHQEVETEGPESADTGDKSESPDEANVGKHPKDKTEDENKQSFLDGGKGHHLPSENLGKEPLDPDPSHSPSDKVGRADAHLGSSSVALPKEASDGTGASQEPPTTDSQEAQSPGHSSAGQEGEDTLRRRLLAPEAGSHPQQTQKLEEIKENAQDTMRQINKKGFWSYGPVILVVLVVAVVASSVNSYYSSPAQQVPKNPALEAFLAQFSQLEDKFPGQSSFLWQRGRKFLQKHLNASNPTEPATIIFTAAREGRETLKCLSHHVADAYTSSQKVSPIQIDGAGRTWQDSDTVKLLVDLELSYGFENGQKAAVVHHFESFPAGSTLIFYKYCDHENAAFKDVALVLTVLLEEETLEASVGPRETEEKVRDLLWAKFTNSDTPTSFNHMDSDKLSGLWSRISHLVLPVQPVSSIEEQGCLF
Chain of Follistatin-related protein 3 (Homo sapiens) (O95633 whole entry, looked up): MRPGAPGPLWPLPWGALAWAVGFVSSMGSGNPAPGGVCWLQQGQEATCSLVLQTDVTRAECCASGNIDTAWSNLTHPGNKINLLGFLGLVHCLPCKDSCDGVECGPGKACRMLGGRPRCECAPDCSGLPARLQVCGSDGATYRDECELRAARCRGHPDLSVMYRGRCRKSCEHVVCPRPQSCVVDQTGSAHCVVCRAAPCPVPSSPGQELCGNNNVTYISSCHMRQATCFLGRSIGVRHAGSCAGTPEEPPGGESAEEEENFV
Chain of Fibroblast growth factor 10 (Homo sapiens) (O15520 whole entry, looked up): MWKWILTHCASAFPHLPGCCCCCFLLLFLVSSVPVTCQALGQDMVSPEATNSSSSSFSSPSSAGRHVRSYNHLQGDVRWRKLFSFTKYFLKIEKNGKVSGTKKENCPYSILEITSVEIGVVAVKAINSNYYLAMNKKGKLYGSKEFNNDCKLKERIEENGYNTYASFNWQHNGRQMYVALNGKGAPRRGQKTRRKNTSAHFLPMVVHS
Chain of Dickkopf-related protein 1 (Homo sapiens) (O94907 whole entry, looked up): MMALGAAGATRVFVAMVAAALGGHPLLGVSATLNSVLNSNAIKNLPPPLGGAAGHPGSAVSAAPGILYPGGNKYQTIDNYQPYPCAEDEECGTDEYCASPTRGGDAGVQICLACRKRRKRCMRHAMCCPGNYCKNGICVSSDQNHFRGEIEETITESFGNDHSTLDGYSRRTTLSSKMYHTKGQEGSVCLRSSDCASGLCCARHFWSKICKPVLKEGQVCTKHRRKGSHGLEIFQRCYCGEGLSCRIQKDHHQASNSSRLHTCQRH
Chain of Neurogenic locus notch homolog protein 3 (Homo sapiens) (Q9UM47 whole entry, looked up): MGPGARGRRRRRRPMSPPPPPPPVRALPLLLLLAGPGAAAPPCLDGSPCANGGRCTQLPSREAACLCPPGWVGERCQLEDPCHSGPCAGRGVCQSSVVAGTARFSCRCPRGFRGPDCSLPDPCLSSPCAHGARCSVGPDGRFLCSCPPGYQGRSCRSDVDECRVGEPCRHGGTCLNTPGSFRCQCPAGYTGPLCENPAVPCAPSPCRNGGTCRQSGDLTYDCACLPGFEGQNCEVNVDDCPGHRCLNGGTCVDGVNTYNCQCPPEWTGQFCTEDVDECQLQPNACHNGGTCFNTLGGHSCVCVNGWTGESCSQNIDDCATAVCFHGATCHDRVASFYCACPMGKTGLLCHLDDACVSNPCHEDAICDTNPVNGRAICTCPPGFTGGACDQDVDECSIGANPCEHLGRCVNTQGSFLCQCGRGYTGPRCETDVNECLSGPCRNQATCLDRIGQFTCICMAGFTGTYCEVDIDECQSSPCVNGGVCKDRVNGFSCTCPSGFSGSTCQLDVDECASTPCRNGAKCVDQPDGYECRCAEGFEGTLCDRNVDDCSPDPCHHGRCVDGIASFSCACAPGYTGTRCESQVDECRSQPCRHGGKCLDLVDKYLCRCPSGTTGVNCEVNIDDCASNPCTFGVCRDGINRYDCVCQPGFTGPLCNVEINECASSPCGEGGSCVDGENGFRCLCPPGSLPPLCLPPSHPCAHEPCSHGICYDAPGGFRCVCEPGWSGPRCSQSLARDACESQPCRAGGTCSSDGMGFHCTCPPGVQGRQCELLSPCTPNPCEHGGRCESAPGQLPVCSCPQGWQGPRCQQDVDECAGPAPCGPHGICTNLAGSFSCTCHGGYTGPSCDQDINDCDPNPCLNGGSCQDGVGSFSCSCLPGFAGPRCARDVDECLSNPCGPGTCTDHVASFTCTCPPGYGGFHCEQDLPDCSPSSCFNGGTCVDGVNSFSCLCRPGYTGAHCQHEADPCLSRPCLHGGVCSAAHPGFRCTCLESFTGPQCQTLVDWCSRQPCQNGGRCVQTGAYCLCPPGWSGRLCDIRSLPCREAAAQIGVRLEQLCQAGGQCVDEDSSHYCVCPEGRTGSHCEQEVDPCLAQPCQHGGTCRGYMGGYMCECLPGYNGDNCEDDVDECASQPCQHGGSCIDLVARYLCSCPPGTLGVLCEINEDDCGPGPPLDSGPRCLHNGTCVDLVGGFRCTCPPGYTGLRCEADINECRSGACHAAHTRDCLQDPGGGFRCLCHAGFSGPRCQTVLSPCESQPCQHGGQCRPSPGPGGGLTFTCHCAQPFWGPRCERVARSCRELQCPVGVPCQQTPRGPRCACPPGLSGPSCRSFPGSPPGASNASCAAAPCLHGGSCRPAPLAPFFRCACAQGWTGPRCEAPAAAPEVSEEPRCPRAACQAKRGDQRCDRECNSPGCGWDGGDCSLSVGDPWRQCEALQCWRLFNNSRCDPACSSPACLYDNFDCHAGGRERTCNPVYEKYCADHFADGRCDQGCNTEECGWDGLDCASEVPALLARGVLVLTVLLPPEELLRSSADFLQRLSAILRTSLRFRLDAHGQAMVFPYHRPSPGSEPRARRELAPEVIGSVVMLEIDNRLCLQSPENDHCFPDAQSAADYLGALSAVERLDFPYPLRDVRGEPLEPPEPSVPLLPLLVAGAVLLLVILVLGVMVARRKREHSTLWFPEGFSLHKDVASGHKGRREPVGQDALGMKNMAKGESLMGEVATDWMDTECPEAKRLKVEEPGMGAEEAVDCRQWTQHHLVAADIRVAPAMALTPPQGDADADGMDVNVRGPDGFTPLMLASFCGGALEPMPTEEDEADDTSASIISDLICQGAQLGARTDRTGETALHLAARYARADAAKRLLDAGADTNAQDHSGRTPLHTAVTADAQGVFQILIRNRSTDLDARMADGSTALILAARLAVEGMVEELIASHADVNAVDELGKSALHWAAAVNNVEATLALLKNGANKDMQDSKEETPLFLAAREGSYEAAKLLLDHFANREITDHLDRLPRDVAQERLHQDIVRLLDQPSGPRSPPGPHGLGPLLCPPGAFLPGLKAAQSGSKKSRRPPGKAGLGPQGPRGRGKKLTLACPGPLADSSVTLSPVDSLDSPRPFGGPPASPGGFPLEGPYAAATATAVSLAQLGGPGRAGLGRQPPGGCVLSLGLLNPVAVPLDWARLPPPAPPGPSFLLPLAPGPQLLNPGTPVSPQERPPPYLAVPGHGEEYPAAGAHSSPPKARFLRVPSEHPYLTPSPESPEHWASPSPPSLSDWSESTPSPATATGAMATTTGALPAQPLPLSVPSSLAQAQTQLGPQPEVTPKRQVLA

As for `C=CCC(OC(C)=O)[C@@H]1[C@@H](N(Cc2cccc3ccccc23)C(=O)c2ccc(C)cc2)c2cc(OCCCO)ccc2N1C(=O)c1ccc(-c2ccccc2)cc1` (stereo not given in full), the composite z-score was 0.578 in [1]; 0.298 in [5]; -0.11 in assay [7]; 0.314 in assay [8]; 0.387 in assay [9]; -0.0967 in assay [10]. Moreover, the composite z-score in assay [11] is 0.451; in [12], -0.0044; in assay [13], 0.322; in assay [15] it was -0.162; in assay [16] it was 0.0243; in assay [17] it was 0.0513. The composite z-score was 0.268 in assay [18], -0.133 in assay [19] and 1.08 in assay [20]. In addition, the z-score in [2] was -2.24 (inactive); in [3], 0.167 (inactive); in assay [4] it was -0.347 (inactive); in assay [6] it was 1.29 (inactive); in assay [14], -1.15 (inactive).
As to `O=C1C[C@@](C(=O)NC2CC2)(c2ccc([N+](=O)[O-])cc2)[C@@H](c2ccc(CO)cc2I)N1CC12CC3CC(CC(C3)C1)C2`, the composite z-score was 1.48 in assay [1]; 2.96 in assay [5]; -0.145 in assay [7]; 1.32 in assay [8]; 1.07 in assay [9]; -0.198 in [10]. Also, the composite z-score in assay [11] is 0.841; in assay [12] it was -0.0788; in assay [13] it was -0.52; in assay [15], 1.23; in [16] it was 0.968; in [17], 0.282. The figures for the composite z-score in assay [18], in assay [19] and in assay [20] were 0.991, 0.266 and -0.22, respectively. The z-score is 1.82 (inactive) in assay [2]; 1.19 (inactive) in assay [3]; 5.3 (inactive) in assay [4]; -1.05 (inactive) in [6]; -1.11 (inactive) in assay [14].
For the molecule `COc1ccc(C(=O)Nc2ccc(CN3C(=O)[C@]4(O[C@H](CCn5cc(CCO)nn5)[C@@H]([Si](C)(C)c5ccc(OC)cc5)[C@@H]4C)c4ccccc43)cc2)cc1`, the composite z-score in assay [1] amounted to 1.56; in assay [5] it was 0.961; in assay [7], 0.201; in assay [8] it was 1.65; in [9], 1.08; in assay [10], 0.14. Moreover, the composite z-score in [11] was found to be 0.814; in [12], 0.3; in assay [13] it was 0.589; in assay [15] it was 0.898; in assay [16], 1.03; in [17], 0.958. Moreover, the composite z-score in assay [18] is -0.106; in assay [19], -0.0456; in [20], 1.11. Besides, the z-score in [2] was 1.42 (inactive); in assay [3], -7.78 (inactive); in [4], 1.13 (inactive); in assay [6] it was 1.07 (inactive); in [14] it was 5.66 (inactive).
For the molecule `C=C(COC)/C(=C/C[C@@H](OC(C)=O)c1cccc(OCCO)c1)c1cc(C(=O)OC)ccc1OC`, the composite z-score in assay [1] was 0.602; in assay [5], 0.228; in assay [7], 0.0116; in assay [8], 1.56; in assay [9], 0.493; in assay [10], -0.15. Further, the composite z-score is 0.695 in assay [11]; 0.258 in [12]; 0.258 in [13]; 0.0556 in assay [15]; 0.0957 in assay [16]; 0.214 in assay [17]. Also, the composite z-score is 0.121 in [18], -0.0663 in assay [19] and 0.971 in [20]. Besides, the z-score was 0.036 (inactive) in [2]; -1.11 (inactive) in assay [3]; -1.03 (inactive) in assay [4]; 1.09 (inactive) in assay [6]; -0.964 (inactive) in [14].
For `CCC1=C2CN(Cc3ccccc3Br)[C@@H]([C@@H](O)Cc3ccccc3)C2C=CCC1` (stereo not given in full), the composite z-score in assay [1] was 1.24; in assay [5], 2.11; in assay [7] it was -0.125; in [8], 0.515; in [9], 1.05; in assay [10] it was -0.0981. The composite z-score is 0.124 in assay [11]; -0.0181 in assay [12]; -0.311 in assay [13]; 0.597 in assay [15]; 0.6 in assay [16]; 0.164 in assay [17]. In addition, the values for the composite z-score in assay [18], in assay [19] and in assay [20] were 0.961, 0.513 and 0.677, respectively. Moreover, the z-score is -0.828 (inactive) in [2]; -5.56 (inactive) in [3]; -1.13 (inactive) in assay [4]; 0.777 (inactive) in assay [6]; -2.14 (inactive) in assay [14].
